Source: PubChem BioAssay (Tox21)
Inconclusive results are not listed. Unmarked numbers belong to inactive results. Active and inactive are the calls of the source. The call rests on the fitted dose curve; in most records, active means well fitted cell-killing curve with a large enough effect in the repeat runs; inconclusive means weak or mixed curves, or effect the other way; inactive means flat fitted curve, though single readings scatter.

assay: qHTS RealTime-Glo MT Cell Viability Assay in HEK293 cells - 8 hour (AID 1224887); details: RealTime-Glo luminescence; series mostly up to 76.8 µM; activity change, negative = cytotoxicity: at the top concentration; further: nearly all actives have a fitted effect of over 50% in size; on activity change, negative = cytotoxicity: top concentration of the series differs between compounds
Excerpt: U.S. Tox21 Program National Center for Advancing Translational Sciences [NCATS] NIH Chemical Genomics Center [NCGC] U.S. Environmental Protection Agency [EPA] National Institutes of Environmental Health Sciences [NIEHS] National Toxicology Program [NTP] U.S. Food and Drug Administration [FDA] Tox21 Assay Overview: Measure of cell viability is critical in the cell-base assay. Analysis of cell viability is necessary for the characterization of cell responses to cytotoxic drugs and environmental stress. A RealTime-Glo MT Cell Viability Assay to monitor cell viability in real time of continues cell culture during 40 hours of compound treatment was used to screen Tox21 10K library compounds in Hek293 cells. The RealTime-Glo MT Cell Viability Assay is a nonlytic, homogeneous, bioluminescent method to measure cell viability in real time using a simple, plate-based method. The assay involves adding NanoLuc luciferase and a cell-permeant prosubstrate to cells in culture. Viable cells reduce the proprietary prosubstrate to generate a substrate for NanoLuc luciferase. This substrate diffuses from cells into the surrounding culture medium, where it is rapidly used by the NanoLuc Enzyme to produce a luminescent signal. The signal correlates with the number of viable cells, making the assay well suited for cytotoxicity studies.
Tox21 Assay Protocol Summary: The mixture of Hek293 cell suspension and reagents were dispensed at 600cells/6 ul/well in 1536-well tissue culture treated black solid bottom plates using a Multidrop dispenser. After the assay plates were incubated at a 37 C/5% CO2 incubator for 5 hours, 23 nL of compounds dissolved in DMSO, positive and negative controls was transferred to the assay plate by a pintool work station. The plates were incubated at 37 C for 40 hours. The luminescence intensity were measured at 0h, 8h, 16h, 24h, 32h and 40h time points using ViewLux plate reader during compound treatment.
On the % scale 0 is the no-effect control and ±100 the full control effect; potency means the concentration at half of the fitted maximal effect.

| Compound | activity change, negative = cytotoxicity | Potency |
| --- | --- | --- |
| CC(=O)Nc1ccc(C)cc1C | -11.4% | – |
| NCCNCCO | 12.5% | – |
| O=c1cc(-c2ccccc2)oc2ccc3ccccc3c12 | -11.3% | – |
| NNC(=O)CP(=O)(c1ccccc1)c1ccccc1 | -2.37% [at 35.3 µM] | – |
| O=C1c2ccccc2C(=O)N1CCc1noc(-c2ccc(CN3CCCCCC3)s2)n1 | – | 35.7 µM (active) |
| COC(=O)C1=C(C)NC(C)=C(C(=O)O[C@@H]2CCCN(Cc3ccccc3)C2)[C@@H]1c1cccc([N+](=O)[O-])c1 | -21.4% [at 35.3 µM] | – |
| CC(C)(O)c1ccc(CNC(=O)c2cccnc2Oc2ccc3nonc3c2)cc1 | -21.6% | – |
| CCC(C)COC(C)=O (stereo not given) | 0.471% | – |
| O=C(O)CCc1nc(-c2ccccc2)c(-c2ccccc2)o1 | 1.27% [at 35.3 µM] | – |
| N#CCc1ccc(Cl)cc1Cl | -20.9% | – |
| Cc1ccc2c(Br)cc(Br)c(O)c2n1 | -15.8% [at 35.3 µM] | – |
| COc1cc(C(=O)NCCCCCC(=O)O)cc(OC)c1OC | 14.6% [at 35.3 µM] | – |
| CN1C(C(=O)Nc2ccccn2)=C(O)c2sccc2S1(=O)=O | 18% [at 35.3 µM] | – |
| CCOC(=O)/C=C/C(=O)OCC | 1.25% | – |
| CCOC(=O)[C@H](CCc1ccccc1)N[C@@H](C)C(=O)N(CC(=O)O)C1Cc2ccccc2C1 | 17% [at 35.3 µM] | – |
| CCC1CO1 (stereo not given) | 2.99% | – |
| O=C1c2ccccc2C(=O)C1c1ccc(Br)cc1 | -7.05% [at 35.3 µM] | – |
| O=C(O)C[C@H](NC(=O)OCc1ccccc1)C(=O)O | 0.226% | – |
| C=Cc1ccc(S(=O)(=O)O)cc1 | 0.294% | – |
| C=CC(=O)OCC1CC2CC1C1CCC(COC(=O)C=C)C21 (stereo not given) | -22.8% | – |

| Compound | activity change, negative = cytotoxicity | Potency |
| --- | --- | --- |
| CN1C(=O)c2ccccc2C1=O | 3.01% | – |
| CC1=C(CC=O)C(C)(C)CCC1 | -8.18% | – |
| O=C(O)CCC(=O)C(=O)O | 3.47% | – |
| CC[C@]1(O)C[C@H]2CN(CCc3c([nH]c4ccccc34)[C@@](C(=O)OC)(c3cc4c(cc3OC)N(C=O)[C@H]3[C@@](O)(C(=O)OC)[C@H](OC(C)=O)[C@]5(CC)C=CCN6CC[C@]43[C@@H]65)C2)C1 | -23.3% [at 35.3 µM] | – |
| O=C(OCC(O)CO)c1ccccc1Nc1ccnc2cc(Cl)ccc12 (stereo not given) | – | 8.49 µM (active) |
| O=C(O)c1ccc(OCCCOc2ccc(C(=O)O)cc2)cc1 | -0.253% [at 35.3 µM] | – |
| CC(CO)CO | 3.28% | – |
| CC(=O)[C@H]1[C@H](C#N)C[C@H]2[C@@H]3CC=C4C[C@@H](O)CC[C@]4(C)[C@H]3CC[C@@]21C | -18.5% [at 35.3 µM] | – |
| C=C1c2cccc(O)c2C(O)=C2C(=O)[C@]3(O)C(O)=C(C(N)=O)C(=O)[C@@H](N(C)C)[C@@H]3[C@@H](O)[C@H]12 | 3.62% [at 35.3 µM] | – |
| c1ccc(C[n+]2cccc3ccccc32)cc1 | -5.9% | – |
| CC(C)(C)C(=O)C(=O)O | -2.75% | – |
| CC1CC(OC(=O)C(O)c2ccccc2)CC(C)(C)N1C (stereo not given) | 2.86% [at 35.3 µM] | – |
| CO[C@]1(NC(=O)CSC(F)F)C(=O)N2C(C(=O)O)=C(CSc3nnnn3CCO)CO[C@H]21 | 11.1% [at 35.3 µM] | – |
| C[C@@H]1CC(=O)NN=C1c1ccc(NN=C(C#N)C#N)cc1 | – | inactive |
| O=C(/C=C/c1ccccc1)OCCc1ccccc1 | -1.86% | – |
| CCOc1ccc(Cc2nccc3cc(OCC)c(OCC)cc23)cc1OCC | – | 10.7 µM (active) |
| O=Cc1c2ccccc2c(Cl)c2ccccc12 | -1.24% [at 35.3 µM] | – |
| CCCCCCC(C)(C)C(=O)O | -1.05% | – |
| CCc1ccccc1 | 6.66% | – |
| CN(C)CCN1C(=O)c2ccccc2N(C)c2ccccc21 | 6.85% [at 35.3 µM] | – |
